Source: PubChem BioAssay AID1159580 (chemical genetic matrix, 2015)
The campaign covered roughly 5,500 compounds. About 2,000 (36%) were called active. Another 18% or so got no clear call; they are omitted. Rule as the data show it: active = normalized growth mostly below about 0.91 (no sharp cut-off); inconclusive = no clear call, values can overlap the other calls; inactive = mostly above about 0.92. The list shows a part of the results.

Experiment: chemical genetic growth profiling, strain panel (AID 1159580);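 also: tested at 20 µM; growth read once vehicle control cultures reached saturation at 30 °C; 1 = growth at the plate median or of vehicle wells; lower values mean less growth of the strain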
Details: growth OD

Measured: normalized growth

COc1cc(C(=O)NCc2ccc(OCCN(C)C)cc2)cc(OC)c1OC
inactive: S. cerevisiae deletion strains, locus YJL187C, strain SWE1, stronger effect = lower value 0.99 | S. cerevisiae deletion strains, locus YJR043C, strain POL32, stronger effect = lower value 0.984 | S. cerevisiae deletion strains, locus YJR066W, strain TOR1, stronger effect = lower value 0.929 | S. cerevisiae deletion strains, locus YKL009W, strain mrt4, stronger effect = lower value 1.01 | S. cerevisiae deletion strains, locus YKL068W, stronger effect = lower value 0.978 | S. cerevisiae deletion strains, locus YKL085W, strain MDH1 (second series), stronger effect = lower value 0.975 | S. cerevisiae deletion strains, locus YKL085W, strain MDH1, stronger effect = lower value 0.975 | S. cerevisiae deletion strains, locus YKL160W, strain elf1, stronger effect = lower value 0.947 | S. cerevisiae deletion strains, locus YKL190W, strain CNB1, stronger effect = lower value 0.986 | S. cerevisiae deletion strains, locus YKR001C, strain vps1, stronger effect = lower value 0.983 | S. cerevisiae deletion strains, locus YKR026C, strain gcn3, stronger effect = lower value 0.989 | S. cerevisiae deletion strains, locus YKR091W, strain srl3, stronger effect = lower value 0.993 | S. cerevisiae deletion strains, locus YLL001W, strain dnm1, stronger effect = lower value 1 | S. cerevisiae deletion strains, locus YLL026W, stronger effect = lower value 1 | S. cerevisiae deletion strains, locus YLL041C, strain sdh2, stronger effect = lower value 1 | S. cerevisiae deletion strains, locus YLR027C, strain aat2, stronger effect = lower value 0.996 | S. cerevisiae deletion strains, locus YLR039C, strain RIC1, stronger effect = lower value 0.954 | S. cerevisiae deletion strains, locus YLR058C, strain SHM2, stronger effect = lower value 0.97 | S. cerevisiae deletion strains, locus YLR102C, strain apc9, stronger effect = lower value 0.984 | S. cerevisiae deletion strains, locus YLR113W, strain HOG1, stronger effect = lower value 0.986 | S. cerevisiae deletion strains, locus YLR221C, strain rsa3, stronger effect = lower value 1.01 | S. cerevisiae deletion strains, locus YLR258W, strain gsy2, stronger effect = lower value 0.999 | S. cerevisiae deletion strains, locus YLR262C, strain YPT6 (second series), stronger effect = lower value 1.02 | S. cerevisiae deletion strains, locus YLR262C, strain YPT6, stronger effect = lower value 0.965 | S. cerevisiae deletion strains, locus YLR268W, strain sec22, stronger effect = lower value 0.971 | S. cerevisiae deletion strains, locus YLR320W, strain mms22, stronger effect = lower value 0.978 | S. cerevisiae deletion strains, locus YLR330W, strain CHS5, stronger effect = lower value 0.999 | S. cerevisiae deletion strains, locus YLR342W, strain FKS1 (second series), stronger effect = lower value 1.07 | S. cerevisiae deletion strains, locus YLR342W, strain FKS1, stronger effect = lower value 0.991 | S. cerevisiae deletion strains, locus YLR357W, strain rsc2, stronger effect = lower value 0.959 | S. cerevisiae deletion strains, locus YLR370C, strain arc18, stronger effect = lower value 0.99 | S. cerevisiae deletion strains, locus YLR371W, strain rom2, stronger effect = lower value 0.984 | S. cerevisiae deletion strains, locus YLR384C, strain iki3, stronger effect = lower value 1 | S. cerevisiae deletion strains, locus YLR418C, strain cdc73, stronger effect = lower value 1.01 | S. cerevisiae deletion strains, locus YML016C, strain PPZ1, stronger effect = lower value 0.991 | S. cerevisiae deletion strains, locus YML032C, strain rad52, stronger effect = lower value 0.987 | S. cerevisiae deletion strains, locus YML120C, strain ndi1, stronger effect = lower value 1.01 | S. cerevisiae deletion strains, locus YML124C, strain tub3, stronger effect = lower value 0.982 | S. cerevisiae deletion strains, locus YMR058W, strain fet3, stronger effect = lower value 1.02 | S. cerevisiae deletion strains, locus YMR078C, strain ctf18, stronger effect = lower value 0.984 | S. cerevisiae deletion strains, locus YMR125W, strain sto1, stronger effect = lower value 0.961 | S. cerevisiae deletion strains, locus YMR129W, stronger effect = lower value 1.01 | S. cerevisiae deletion strains, locus YMR205C, strain PFK2, stronger effect = lower value 0.992 | S. cerevisiae deletion strains, locus YMR223W, strain ubp8, stronger effect = lower value 1.03 | S. cerevisiae deletion strains, locus YMR231W, strain pep5, stronger effect = lower value 1 | S. cerevisiae deletion strains, locus YMR307W, strain GAS1, stronger effect = lower value 1.05 | S. cerevisiae deletion strains, locus YNL067W, strain RPL9B, stronger effect = lower value 0.972 | S. cerevisiae deletion strains, locus YNL071W, strain lat1, stronger effect = lower value 0.991 | S. cerevisiae deletion strains, locus YNL183C, strain NPR1, stronger effect = lower value 0.937 | S. cerevisiae deletion strains, locus YNL209W, strain ssb2, stronger effect = lower value 0.988 | S. cerevisiae deletion strains, locus YNL233W, strain BNI4, stronger effect = lower value 0.994 | S. cerevisiae deletion strains, locus YNL248C, strain rpa49, stronger effect = lower value 0.95 | S. cerevisiae deletion strains, locus YNL250W, strain rad50, stronger effect = lower value 0.977 | S. cerevisiae deletion strains, locus YNL271C, strain bni1, stronger effect = lower value 0.976 | S. cerevisiae deletion strains, locus YNL298W, strain CLA4, stronger effect = lower value 0.997 | S. cerevisiae deletion strains, locus YNL307C, strain MCK1, stronger effect = lower value 0.98 | S. cerevisiae deletion strains, locus YNL322C, strain KRE1 (second series), stronger effect = lower value 0.983 | S. cerevisiae deletion strains, locus YNL322C, strain KRE1, stronger effect = lower value 0.984 | S. cerevisiae deletion strains, locus YNR049C, strain mso1, stronger effect = lower value 1 | S. cerevisiae deletion strains, locus YNR052C, strain pop2, stronger effect = lower value 0.988 | S. cerevisiae deletion strains, locus YOL012C, strain htz1 1.41 | S. cerevisiae deletion strains, locus YOL147C, strain pex11, stronger effect = lower value 0.991 | S. cerevisiae deletion strains, locus YOR001W, strain rrp6, stronger effect = lower value 1.01 | S. cerevisiae deletion strains, locus YOR061W, strain CKA2, stronger effect = lower value 0.962 | S. cerevisiae deletion strains, locus YOR069W, strain VPS5, stronger effect = lower value 0.997 | S. cerevisiae deletion strains, locus YOR070C, strain gyp1, stronger effect = lower value 0.997 | S. cerevisiae deletion strains, locus YOR080W, strain dia2, stronger effect = lower value 0.997 | S. cerevisiae deletion strains, locus YOR083W, strain WHI5, stronger effect = lower value 0.927 | S. cerevisiae deletion strains, locus YOR106W, strain vam3, stronger effect = lower value 0.98 | S. cerevisiae deletion strains, locus YOR136W, strain idh2, stronger effect = lower value 0.98 | S. cerevisiae deletion strains, locus YOR144C, strain elg1, stronger effect = lower value 0.993 | S. cerevisiae deletion strains, locus YOR184W, strain ser1, stronger effect = lower value 0.985 | S. cerevisiae deletion strains, locus YOR231W, strain MKK1, stronger effect = lower value 0.984 | S. cerevisiae deletion strains, locus YOR265W, strain rbl2, stronger effect = lower value 1 | S. cerevisiae deletion strains, locus YOR270C, strain vph1, stronger effect = lower value 0.973 | S. cerevisiae deletion strains, locus YOR290C, strain snf2, stronger effect = lower value 0.972 | S. cerevisiae deletion strains, locus YOR316C, strain cot1, stronger effect = lower value 0.977 | S. cerevisiae deletion strains, locus YPL051W, strain arl3, stronger effect = lower value 0.982 | S. cerevisiae deletion strains, locus YPL055C, strain LGE1, stronger effect = lower value 0.931 | S. cerevisiae deletion strains, locus YPL078C, strain atp4, stronger effect = lower value 0.965 | S. cerevisiae deletion strains, locus YPL106C, strain sse1, stronger effect = lower value 0.935 | S. cerevisiae deletion strains, locus YPL240C, strain hsp82, stronger effect = lower value 0.995 | S. cerevisiae deletion strains, locus YPL256C, strain CLN2, stronger effect = lower value 0.97 | S. cerevisiae deletion strains, locus YPR119W, strain clb2, stronger effect = lower value 0.981 | S. cerevisiae deletion strains, locus YPR141C, strain kar3, stronger effect = lower value 0.969 | S. cerevisiae deletion strains, locus YPR163C, strain tif3, stronger effect = lower value 0.988 | S. cerevisiae deletion strains, locus YPR167C, strain met16, stronger effect = lower value 0.994 | S. cerevisiae deletion strains, strain wtn01, stronger effect = lower value 1 | S. cerevisiae strains, strain wild type, stronger effect = lower value 0.979
